{
  "source": "PubChem BioAssay (EPA / NIEHS)",
  "note": "Calls of active or inactive are those of the source. How the source made its calls: active means hit-call score of the fitted dose curve at least 0.9, where 1 is the maximum; inactive means score below 0.9.",
  "data": [
    {"assay": "ATG_AP_1_CIS: Attagene CIS-FACTORIAL HepG2 Assay for human Activator Protein 1 (AP-1) (AID 2282931)", "conditions": "HepG2 Attagene cis-factorial AP-1 reporter mRNA; actives raise or lower the signal", "method": "ATG_CIS is a cell-based, multiplexed-readout assay that uses HepG2, a human liver cell line, with measurements taken at 24 hours after chemical dosing in a 24-well plate.ATG_AP_1_CIS is one of 52 assay component(s) measured or calculated from the ATG_CIS assay. It is designed to make measurements of mRNA induction, a form of inducible reporter, as detected with fluorescence intensity signals by Reverse transcription polymerase chain reaction (RT-PCR) and Capillary electrophoresis technology.Data from the assay component ATG_AP_1_CIS was analyzed into 1 assay endpoint. This assay endpoint, ATG_AP_1_CIS, was analyzed with bidirectional fitting relative to DMSO as the negative control and baseline of activity. Using a type of inducible reporter, measures of mRNA for gain or loss-of-signal activity can be used to understand the reporter gene at the transcription factor-level as they relate to the gene FOS and JUN. Furthermore, this assay endpoint can be referred to as a primary readout, because this assay has produced multiple assay endpoints where this one serves a reporter gene function. To generalize the intended target to other relatable targets, this assay endpoint is annotated to the dna binding intended target family, where the subfamily is basic leucine zipper.\nHuman liver HepG2 cells are transiently transfected with multiple reporter transcription units (MRTUs) in 6-well plates using FuGene 6 reagent (Roche; 3 ml FuGene/1 mg DNA). The MRTU constructs are regulated by a cis-regulating element (promoter). […] A major difference between the CIS and TRANS system is that in CIS activities of endogenous TFs are measured, whereas the TRANS assay evaluates changes in activities of exogenous, chimeric NR-Gal4 proteins. […] At the end of 24 hour incubation, total RNA was isolated using TriZol reagent (Invitrogen). The isolated RNA is then reverse-transcribed using oligo(dT) primer and Mo-MLV reverse transcriptase (Invitrogen) with DNAse I (Ambion) treatment for 30 min. The one-tenth of the produced cDNA was amplified by PCR using Taq DNA polymerase (Invitrogen) and two reporter sequence-specific primers. The PCR products were fluorescently labeled by primer extension with 6-arboxyfluorescein (6-FAM) 5'-labeled reporter sequence-specific primer (2 min at 95 C, 20 s at 68 C and 10 min at 72 C) and these products were digested with 5U of HpaI (New England Biolabs) for 2h at 37 C. The fragments were purified using Qiaquick PCR columns (Qiagen), analyzed on an ABI 3130xL genetic analyzer (Applied Biosystems) with peak positions identified by using a set of X-rhodamine (ROX)-labeled MapMarker1000 molecular weight standards (BioVentures). The raw capillary electrophoresis data was processed using Attagraph software (Attagene).", "values": [
      {"smiles": "COCC(C)N(C(=O)CCl)c1c(C)csc1C", "note": "(stereo not given)", "outcome": "inactive"},
      {"smiles": "C=C(C)CN(CC)c1c([N+](=O)[O-])cc(C(F)(F)F)cc1[N+](=O)[O-]", "outcome": "inactive"},
      {"smiles": "CC1(C)C(C=C(Cl)Cl)C1C(=O)OC(C#N)c1cccc(Oc2ccccc2)c1", "note": "(stereo not given)", "outcome": "inactive"},
      {"smiles": "O=c1n(Cl)c(=O)n(Cl)c(=O)n1Cl", "outcome": "inactive"},
      {"smiles": "Cc1nc(N(C)C)nc(OC(=O)N(C)C)c1C", "outcome": "inactive"},
      {"smiles": "COC(=O)NS(=O)(=O)c1ccc(N)cc1", "outcome": "inactive"},
      {"smiles": "CC(C)=CC1C(C(=O)OCc2coc(Cc3ccccc3)c2)C1(C)C", "note": "(stereo not given)", "AC50": "14.3 µM (active)"},
      {"smiles": "Nc1cnn(-c2ccccc2)c(=O)c1Cl", "outcome": "inactive"},
      {"smiles": "Cc1c(COC(=O)[C@@H]2[C@H](/C=C(\\Cl)C(F)(F)F)C2(C)C)cccc1-c1ccccc1", "outcome": "inactive"},
      {"smiles": "COP(=O)(OC)O/C(C)=C/C(=O)N(C)C", "outcome": "inactive"},
      {"smiles": "CC1(C)CCC(=Cc2ccc(Cl)cc2)C1(O)Cn1cncn1", "note": "(stereo not given)", "outcome": "inactive"},
      {"smiles": "CC(C)N1C(=O)c2ccccc2NS1(=O)=O", "outcome": "inactive"},
      {"smiles": "CCCCC(O)(Cn1cncn1)c1ccc(Cl)cc1Cl", "note": "(stereo not given)", "AC50": "50 µM (active)"},
      {"smiles": "CCNP(=S)(OC)O/C(C)=C/C(=O)OC(C)C", "note": "(stereo not given)", "outcome": "inactive"},
      {"smiles": "CC1(C)C(C(=O)OC(C#N)c2cccc(Oc3ccccc3)c2)C1(C)C", "note": "(stereo not given)", "outcome": "inactive"},
      {"smiles": "CC(C)N1C(=O)N(c2ccccc2)CSC1=NC(C)(C)C", "outcome": "inactive"},
      {"smiles": "CC(C)Oc1cccc(NC(=O)c2ccccc2C(F)(F)F)c1", "outcome": "inactive"},
      {"smiles": "O=C(Nc1ccccc1-c1ccc(Cl)cc1)c1cccnc1Cl", "outcome": "inactive"},
      {"smiles": "CN/C(=N\\[N+](=O)[O-])NCc1cnc(Cl)s1", "outcome": "inactive"},
      {"smiles": "COCc1cnc(C2=NC(C)(C(C)C)C(=O)N2)c(C(=O)O)c1", "note": "(stereo not given)", "outcome": "inactive"},
      {"smiles": "CS(=O)(=O)c1ccc(C(=O)C2C(=O)CCCC2=O)c([N+](=O)[O-])c1", "outcome": "inactive"},
      {"smiles": "Nc1c(Cl)c(Cl)nc(C(=O)O)c1Cl", "outcome": "inactive"},
      {"smiles": "COc1cc(OC)nc(NC(=O)NS(=O)(=O)c2ncccc2OCC(F)(F)F)n1", "outcome": "inactive"},
      {"smiles": "CCOP(=S)(OCC)Oc1nc(Cl)n(C(C)C)n1", "outcome": "inactive"},
      {"smiles": "COC(=O)N(C(=O)N1CO[C@@]2(C(=O)OC)Cc3cc(Cl)ccc3C2=N1)c1ccc(OC(F)(F)F)cc1", "AC50": "4.67 µM (active)"},
      {"smiles": "O=C(O)c1c(Cl)ccc2cc(Cl)cnc12", "outcome": "inactive"},
      {"smiles": "CCOc1nc(F)cc2nc(S(=O)(=O)Nc3c(Cl)cccc3Cl)nn12", "outcome": "inactive"},
      {"smiles": "CCC(C)n1c(=O)[nH]c(C)c(Br)c1=O", "note": "(stereo not given)", "outcome": "inactive"},
      {"smiles": "CCN(CC)C(=O)C(C)Oc1cccc2ccccc12", "note": "(stereo not given)", "outcome": "inactive"},
      {"smiles": "Cc1cnc(C2=NC(C)(C(C)C)C(=O)N2)c(C(=O)O)c1", "note": "(stereo not given)", "outcome": "inactive"},
      {"smiles": "N#CN=C1SCCN1Cc1ccc(Cl)nc1", "outcome": "inactive"},
      {"smiles": "CNC(=O)Oc1cccc2ccccc12", "outcome": "inactive"},
      {"smiles": "CSC(=O)c1c(C(F)F)nc(C(F)(F)F)c(C(=O)SC)c1CC(C)C", "outcome": "inactive"},
      {"smiles": "Cc1cc(C)nc(Nc2ccccc2)n1", "AC50": "30.4 µM (active)"},
      {"smiles": "Clc1nc(Cl)nc(Nc2ccccc2Cl)n1", "AC50": "50 µM (active)"},
      {"smiles": "Nc1c(Cl)c(F)nc(OCC(=O)O)c1Cl", "outcome": "inactive"},
      {"smiles": "Cc1ccc(N=CN(C)C=Nc2ccc(C)cc2C)c(C)c1", "outcome": "inactive"},
      {"smiles": "CCCC(=NOCC)C1=C(O)CC(CC(C)SCC)CC1=O", "note": "(stereo not given)", "outcome": "inactive"},
      {"smiles": "COC(=O)c1c(C(F)F)nc(C(F)(F)F)c(C2=NCCS2)c1CC(C)C", "outcome": "inactive"},
      {"smiles": "CCOC(=O)C(C)OC(=O)c1cc(Oc2ccc(C(F)(F)F)cc2Cl)ccc1[N+](=O)[O-]", "note": "(stereo not given)", "outcome": "inactive"}
    ]}
  ]
}
